# Bioassay records: PubChem BioAssay, The Scripps Research Institute Molecular Screening Center
# Compounds with a hit are over-represented: about 2.9% of the library has one in this group of screens.
# PAFAH1B2 inh = PAFAH1B2 enzyme inhibitors, primary screen, biochemical, fluorescence polarization, human | 340,000 tested, 1.2% active | inhibition, % at 3.39 µM | AID 492953, 2010 | Platelet-activating factor acetylhydrolase IB subunit alpha2 (Homo sapiens), P68402 | recombinant PAFAH1B2, FP-rhodamine activity probe;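 active = inhibition above the mean of all tested compounds plus 3 SD, cut at about 24% in these data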
# pPAFAH FP inh = pPAFAH enzyme inhibitors, primary screen, biochemical, fluorescence polarization, human; inhibition, % at 3.39 µM; Platelet-activating factor acetylhydrolase (Homo sapiens), Q13093; 330,000 tested, 1.5% active; recombinant pPAFAH, FP-rhodamine probe fluorescence polarization;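 active = inhibition above the mean inhibition across the screen plus 3 SD, cut at about 25% in these data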;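 note: inhibitors block binding of the rhodamine activity-based probe so polarization drops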
# Target sequence (Q13093 whole entry, looked up): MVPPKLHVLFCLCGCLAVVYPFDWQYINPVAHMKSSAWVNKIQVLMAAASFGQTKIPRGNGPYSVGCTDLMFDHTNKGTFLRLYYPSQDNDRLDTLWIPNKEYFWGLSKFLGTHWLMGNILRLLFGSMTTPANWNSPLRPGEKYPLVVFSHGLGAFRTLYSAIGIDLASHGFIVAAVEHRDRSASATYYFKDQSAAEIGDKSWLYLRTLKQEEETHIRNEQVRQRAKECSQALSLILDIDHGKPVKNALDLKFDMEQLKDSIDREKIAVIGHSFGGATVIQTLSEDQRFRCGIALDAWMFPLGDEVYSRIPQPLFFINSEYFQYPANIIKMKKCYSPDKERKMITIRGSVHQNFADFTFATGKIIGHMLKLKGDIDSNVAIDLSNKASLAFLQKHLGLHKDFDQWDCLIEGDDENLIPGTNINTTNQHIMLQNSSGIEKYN
# PME-1 primary = PME-1 inhibitors via competitive probe labeling, primary screen, biochemical, fluorescence polarization, FP-Rh probe, HTS. Protein phosphatase methylesterase 1 (Homo sapiens), Q9Y570. recombinant PME-1. inhibition, % at 5.9 µM. 320,000 tested, 0.53% active. AID 2130, 2009;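 active = inhibition above the campaign mean of all compounds plus 3 SD, cut at about 26% in these data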;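 note: competitive labeling of PME-1 active site by serine hydrolase directed probe; inhibitors block probe labeling so polarization falls and inhibition rises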
# PAFAH1B3 FP inh = PAFAH1B3 enzyme inhibitors, primary screen, biochemical, fluorescence polarization, human; recombinant PAFAH1B3, FP-rhodamine probe; inhibition, % at 3.39 µM; Platelet-activating factor acetylhydrolase IB subunit alpha1 (Homo sapiens), Q15102; AID 492972, 2010; 340,000 tested, 0.28% active;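 active = inhibition above the screen-wide average of all tested compounds plus 3 SD, cut at about 25% in these data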
# Fam108B inh = mouse Fam108B serine hydrolase inhibitors, primary screen, counter-screen for RBBP9 inhibitor project, biochemical, fluorescence polarization; recombinant Fam108B, FP-Rh probe fluorescence polarization; inhibition, % at 9.51 µM; 300,000 tested, 0.33% active;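 active = inhibition above the screen mean inhibition plus 3 SD, computed separately per campaign, cut at about 18% in these data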;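 note: inhibitors lower polarization as less probe binds the enzyme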
# PAFAH2 inh = PAFAH2 enzyme inhibitors, primary screen, biochemical, fluorescence polarization, human | recombinant PAFAH2, FP-rhodamine activity probe | inhibition, % at 3.39 µM | 340,000 tested, 0.99% active;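 active = inhibition above the mean over all tested compounds plus 3 SD, cut at about 30% in these data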;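 note: inhibitors block probe labeling of enzyme so polarization drops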
# Hits are given with their value; n = inactive; x = no result shown; + = active, no number.
SMILES,PAFAH1B2 inh,pPAFAH FP inh,PME-1 primary,PAFAH1B3 FP inh,Fam108B inh,PAFAH2 inh
COc1ccc(NS(=O)(=O)c2cccc(NC(=O)c3ccccn3)c2)cc1,n,26,n,n,n,n
O=S(=O)(NC1CCCC1)c1ccc(S(=O)(=O)N2CCc3ccccc32)cc1,27,27,n,n,n,n
COc1ccc(-c2cc(=O)oc3cc(OCC(=O)Nc4ccc(CCO)cc4)ccc23)cc1,n,n,n,n,n,n
COc1ccccc1N1CCN(CCCCOc2ccc(C)cc2C)CC1,n,n,n,n,n,n
COC(=O)c1ccccc1S(=O)(=O)NNC(=O)C12CC3CC(CC(C3)C1)C2,24,n,x,n,x,80
CC(C)(C)C1CCC2(CC1)SCC(=O)N2c1ccccc1 (stereo not given),n,n,n,n,n,n
COc1ccc(OC)c(NC(=O)CN2CCC(C(=O)c3ccc(C)cc3)CC2)c1,n,29,n,n,n,n
CCC(C)N1CCC2(CC1)N=c1c(c3c4c5c(C)c(O)c3c(O)c1=NC(=O)C(C)=CC=C[C@H](C)[C@H](O)[C@@H](C)[C@@H](O)[C@@H](C)[C@H](OC(C)=O)[C@H](C)[C@@H](OC)C=CO[C@@](C)(O5)C4=O)N2 (stereo not given in full),n,n,n,n,n,n
COC(=O)c1ccccc1Sc1ncnc2onc(C)c12,n,n,n,n,n,n
NC(=O)C1CCN(C(=O)c2ccc(NS(=O)(=O)c3ccc(F)c(F)c3)cc2)CC1,n,n,n,n,x,n
CCCCN1CC(=O)N2[C@H]3c4ccc(OC)cc4OC[C@@H]3[C@H](c3ccccc3)[C@]2(C)C1=O,n,n,n,n,x,n
O=C(COC(=O)c1ncc(Cl)c(Cl)c1Cl)Nc1ccccc1OC(F)F,n,25.4,n,n,n,n
CCN1C(=O)/C(=C/C=C2\N(CC)c3cc(S(=O)(=O)N(C)C)ccc3N2c2ccccc2)SC1=S,151,n,n,+,n,n
O=C(CC1SC(=O)N(c2ccccc2)C1=O)Nc1cccc2ccccc12 (stereo not given),n,25,n,n,n,n
COc1ccc2[nH]c(C(=O)N/N=C/c3ccc(OC)c(O)c3)cc2c1,n,n,n,n,n,n
Cc1ccc(C2SCC(=O)N2Cc2ccccc2)cc1 (stereo not given),29,n,n,n,n,n
CSc1ccc(C(c2c(C(=O)O)[nH]c3ccccc23)c2c(C(=O)O)[nH]c3ccccc23)cc1,62,29,n,n,n,n
Cc1ccc(SCC(=O)NCCC2=CCCCC2)cc1,50.3,n,n,n,n,n
Cc1oc(C)c2c(=O)ccc3c(c12)OC(N)=C(C#N)C3c1ccccc1Cl (stereo not given),n,25,n,n,n,n
O=C(N/N=C/c1ccncc1)c1cccs1,n,n,n,n,n,n
CNC(=S)N(Cc1ccc(OC)cc1)C1CC(=O)N(c2ccc(Cl)cc2)C1=O (stereo not given),33,n,n,n,n,n
COc1cc2oc(=O)ccc2cc1[C@@H](O)[C@@H]1OC(C)(C)OC1(C)C,n,n,n,n,x,n
O=C(O)CN1C(=O)/C(=C\c2ccccc2OCc2ccc(Cl)cc2Cl)SC1=S,n,34,n,n,n,n
CC(C)NS(=O)(=O)c1ccc(NC(=O)NC2CCCCC2)cc1,n,n,n,n,n,n
COc1ccccc1NS(=O)(=O)c1cc(NC(=O)Nc2ccc(Cl)cc2Cl)ccc1N1CCCCC1,n,34,n,n,n,n
SMILES,PAFAH1B2 inh,pPAFAH FP inh,PME-1 primary,PAFAH1B3 FP inh,Fam108B inh,PAFAH2 inh
COc1ccc(NC(=O)CN(C)C(=O)Cn2c(=O)oc3ccccc32)cc1,n,n,n,n,n,n
Cc1ccc(C2C3=C(CCCC3=O)Nc3c2c(C)nn3-c2ccccn2)o1 (stereo not given),x,n,n,x,n,x
COc1ccc(NC(=O)CSc2nc(C)c3c(c2C#N)CCCC3)cc1,n,n,n,n,n,n
Cc1cc(C)cc(C(=O)NC(=S)Nc2ccc3c(c2)OCCO3)c1,n,n,n,n,n,n
N#Cc1ccc(C(=O)OCC(=O)Nc2cccc(S(=O)(=O)N3CCCCC3)c2)cc1,n,n,n,n,x,n
Cc1ccc(NC(=O)CN(C)C(=O)CSc2nnc(NC(C)C)s2)cc1,n,x,x,n,x,n
COc1ccc2[nH]c(C(=O)N/N=C/c3ccccc3OC)cc2c1,n,n,n,n,n,n
COCCn1c(SCC(=O)Nc2c(C)n(C)n(-c3ccccc3)c2=O)nc2ccccc2c1=O,n,n,n,n,x,n
COc1ccc(-c2cc(C(F)(F)F)nc(S(=O)(=O)CCCC(=O)Nc3cccnc3Cl)n2)cc1OC,n,x,x,n,x,n
COc1cc(NC(=S)NCCc2ccc(S(N)(=O)=O)cc2)c(OC)cc1Cl,n,n,n,n,n,n
Cc1ccc(-c2ccc(/C=N/NC(N)=S)o2)cc1,n,n,n,n,n,n
COc1cc(CCC(=O)OCC(=O)N(CC(C)C)C2CCS(=O)(=O)C2)cc(OC)c1OC (stereo not given),n,x,x,n,x,n
O=C(NCc1cccnc1)/C(=C\c1ccc(-c2cccc(Cl)c2)o1)S(=O)(=O)c1ccccc1,n,26,n,n,n,n
Cc1cccc(NC(=S)NNC(=O)c2cccc([N+](=O)[O-])c2)c1,n,n,n,n,n,n
O=C(N/N=C/c1cc(Cl)cc([N+](=O)[O-])c1O)c1cc(-c2ccccn2)nc2ccccc12,n,27,n,n,n,n
O=C1CCCc2c1cc(-c1ccccc1)n2-c1ccccc1,24.5,n,n,n,n,n
COc1ccccc1NC(=O)c1cc(S(=O)(=O)N2CCC3(CC2)OCCO3)ccc1F,n,n,n,n,n,n
O=C(NCc1ccc(/C=c2\sc3n(c2=O)CCN=3)o1)C(=O)Nc1ccccc1,x,n,n,x,n,x
Cc1ccc(C(=O)/C=C/c2ccc(-c3ccc(C)cc3)o2)cc1,n,26,n,n,n,n
COc1ccc(N2CCN(C(=O)CCNC(=O)c3ccc(C(C)(C)C)cc3)CC2)cc1,64,n,n,n,n,n
O=C(O)c1ccc(-c2ccc(/C=C3\NC(=O)N(Cc4ccc(Cl)cc4)C3=O)o2)cc1Cl,n,x,x,n,x,30.3
O=C(COC(=O)c1ccc(Cl)nc1)Nc1cccc(S(=O)(=O)N2CCCCC2)c1,n,n,n,n,x,n
O=C(CSc1ccccc1)N1CCN(S(=O)(=O)c2ccccc2)CC1,n,n,n,n,n,n
COc1ccc(S(=O)(=O)N2CCSCC2)cc1C(N)=O,n,n,n,n,n,n
